Drawing on PubChem BioAssay (NCATS), this text covers Potency for 28 compounds.

In the assay the target is Calcium and integrin-binding protein 1 (Homo sapiens) (UniProt Q99828). The experiment in a line: Primary qHTS for Identification of Calcium Integrin Binding Protein 1 (CIB1) Competitor (AID 1508620).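 Further: GST tagged CIB1 binding a fluorescein labelled alphaIIb integrin peptide tracer; top concentration of the series differs between compounds.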 Conditions: CIB1-GST / FITC-alphaIIb peptide fluorescence polarization; series mostly up to 114 µM. The gist of the method: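 CIB1-GST (1 uM final) and compound incubated 15 min at room temperature before adding FITC-alphaIIb peptide tracer (100 nM final). Competition for binding read by fluorescence polarization (ex 480, em 540) after another 15 min at room temperature.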
On the technique in general: Quantitative high-throughput screening tests each substance at several concentrations.

The structures appear in SMILES notation. Results filed as inconclusive are left out. A call without a number means that no potency is given here. Activity calls are given as the source filed them. The call rests on the fitted dose curve; in most records, active means well fitted inhibition curve with a large enough effect; inconclusive means small, poorly fitted or top-dose-only effect; inactive means flat fitted curve, though single readings scatter.

Calcium and integrin-binding protein 1 (Homo sapiens), sequence (Q99828 whole entry, looked up): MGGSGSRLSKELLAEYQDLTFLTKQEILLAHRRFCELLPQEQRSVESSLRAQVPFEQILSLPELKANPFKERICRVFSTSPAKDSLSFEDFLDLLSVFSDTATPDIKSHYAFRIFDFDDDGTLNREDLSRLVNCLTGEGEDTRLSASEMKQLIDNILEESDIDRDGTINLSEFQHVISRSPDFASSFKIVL

`CC(=O)Nc1cccc([S+](=O)([O-])N2CCCN([S+](=O)([O-])c3cccc(NC(C)=O)c3)CC2)c1`: the Potency entry was “inactive”.
For the compound `O=C1c2ccccc2C(=O)N1c1ncccc1O`, the Potency entry is “inactive”.
The entry for `Cc1cc(C)n2ncc(C(=O)NC3CCCCC3)c2n1` is “inactive”; for `c1cncc(-c2ccc(CNc3nc(N4CCCC4)nc4ccccc34)cc2)c1` it is “inactive”.
As for `COc1ccc(C2Nc3ccccc3C(=O)N2Cc2ccccc2)cc1COc1cccc(C(F)(F)F)c1` (stereo not drawn), the Potency result is “inactive”.
Take `Cc1ccsc1CNc1ncnc2ccc(-c3c(C)noc3C)cc12`: the Potency result is “inactive”.
On to `COc1ccc(C2=Nn3c(nnc3-c3ccccc3OC)SC2)cc1OCC1CC1`, for which the Potency entry was “inactive”.
Take `O=C(OCC#CCSc1nnc(-c2ccc3ccccc3c2)o1)c1ccc(F)c(F)c1`: the Potency entry is “inactive”.
On to `FC(F)(F)c1cnc(N2CCN(C(=S)Nc3cc(Cl)ccn3)CC2)c(Cl)c1`, for which the Potency result is “inactive”.
For `Cc1noc(C)c1-c1ccc2ncnc(NCc3ccc(F)c(F)c3)c2c1`, the Potency entry is “inactive”.
Consider `Cc1cc(C)nc(NC(=S)N2CCN(c3nc(C)cnc3C)CC2)c1`, for which the Potency entry was “inactive”.
As for `Cc1cc(C)nc(Nc2nnc(N3CCN(c4cccc(C(F)(F)F)c4)CC3)s2)c1`, the entry is “inactive”; as for `Cc1ccc(OCCn2c(CCNC(=O)c3ccc(F)cc3F)nc3ccccc32)cc1`, “inactive”.
For the compound `COc1ccc(C2Nc3ccccc3C(=O)N2Cc2ccccc2)cc1COc1ccc(NC(C)=O)cc1` (stereo not drawn), the Potency entry was “inactive”.
In the case of `COc1ccc(NC(=O)c2cnn3c(C)cc(C)nc23)cc1Cl`, the Potency result was “inactive”.
On to `N#Cc1c(-c2ccc(-c3ccccc3)cc2)no[n+]1[O-]`, for which the Potency result was “inactive”.
The entry for `N#CC1=C(NC=NCc2ccccc2)Oc2ccc3ccccc3c2C1c1ccccc1` (stereo not drawn) is “inactive”; for `Cn1nnnc1Sc1ncnc2scc(-c3ccc(Br)cc3)c12` it is “inactive”; for `O=C(NCc1cccnc1)C1CCN(S(=O)(=O)c2cccs2)CC1` it is “inactive”.
`N#Cc1c(-c2cccc([N+](=O)[O-])c2)no[n+]1[O-]`: the Potency entry is “inactive”.
With `CCc1cccc(Nc2nn3c(=O)c4ccccc4nc3s2)c1`, the Potency entry is “inactive”.
Take `Cc1cnc(-c2ccccc2N(C)C)nc1NCc1ccc(-c2cccnc2)cc1`: the Potency entry was “inactive”.
The entry for `CN1CCOc2ccc(S(=O)(=O)N3CCN(S(=O)(=O)c4c(F)cccc4F)CC3)cc21` is “inactive”; for `NC(=O)N1CCN(c2nc(-c3ccc(Br)cc3)cs2)CC1` it is “inactive”; for `N#Cc1nc(Nc2cccc(-c3ccccc3)c2)nc(NC2CCCC2)n1` it is “inactive”.
`O=C(N[C@H]1CCCc2c1cnn2-c1ccc(F)cc1F)c1ccccn1`: the Potency result is “inactive”.
With `O=C1c2ccccc2C(=O)N1c1cccc2cccnc12`, the Potency result was “inactive”.
With `COc1ccc(-c2ccc3ncnc(N(C)Cc4csc(C)n4)c3c2)cc1OC`, the Potency result was “inactive”.
